# Assay results as given in PubChem BioAssay (Tox21).
# A number with no mark means an inactive call. Results filed as inconclusive are left out. Entries that show only a call come without a potency. Active and inactive are the calls of the source. Unless noted, calls come from the whole dose curve; as a rule, active = well fitted curve in the direction sought with a large enough effect in the repeat runs; inconclusive = weak or mixed curves; inactive = no such curve, though single readings can be large; an effect the other way counts as inactive or inconclusive.
# How the values were obtained:
# [1] = qHTS assay to identify small molecule agonists of the hypoxia (HIF-1) signaling pathway - cell viability counter screen (AID 1224844; calls by dose curve; note: nearly all actives have a fitted effect of over 50% in size)
# Procedure, shortened: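 Tox21 10K compounds were added to HRE-bla ME-180 cells (0.5% dialyzed FBS) and incubated 17 hrs at 37C; ATP-based CellTiter-Glo luminescence then reported cell viability in the same wells.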
# [2] = qHTS assay to identify small molecule agonists of H2AX (AID 1224845; active = well fitted activation curve with a large enough effect in the signal ratio in the repeat runs, not every such curve was filed as active; the % refers to the signal ratio; note: potency is the fitted concentration of half-maximal effect)
# Procedure, shortened: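 Wild-type CHO-K1 cells plated overnight, then exposed 3 hr at 37C to compounds at 15 concentrations (0.76% DMSO). Lysed, then HTRF anti-pH2AX(S139)-cryptate/anti-H2AX-d2 detection after 24 hr at room temperature; emissions 665 and 620 nm.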
# [3] = qHTS assay to identify small molecule agonists of the hypoxia (HIF-1) signaling pathway (AID 1224846; active = well fitted activation curve with a large enough effect in the signal ratio in the repeat runs, not every such curve was filed as active; the % refers to the signal ratio)
# Procedure, shortened: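 Steps: seed ME-180 HRE-bla cells (2,000/well, 0.5% dialyzed FBS); incubate 5 hrs at 37C; pin-transfer compounds or DMSO; incubate 17 hrs; add LiveBLAzer B/G substrate CCF4-AM; measure reporter activation by FRET.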
# [4] = qHTS assay to identify small molecule agonists of H2AX - cell viability counter screen (AID 1224847; calls by dose curve; note: top concentration of the series differs between compounds; nearly all actives have a fitted effect of over 30% in size)
# Procedure, shortened: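 Cells plated first: CHO-K1, 1000 per well in 10% FBS medium, incubated overnight at 37C. Then 15-point compound titration added (final DMSO 0.76%) for 3 hr. Finally CellTiter-Glo added and luminescence read.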
# [5] = qHTS RealTime-Glo MT Cell Viability Assay in HepG2 cells - 24 hour (AID 1224867); note: nearly all actives have a fitted effect of over 50% in size
# Procedure, shortened: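 Luminescence read-out: viable HepG2 cells reduce a prosubstrate to a NanoLuc substrate, giving a signal proportional to live cell number. Reads taken at 0, 8, 16, 24, 32 and 40 h of compound exposure at 37 C.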
# [6] = qHTS RealTime-Glo MT Cell Viability Assay in HEK293 cells - 32 hour (AID 1224868); note: nearly all actives have a fitted effect of over 50% in size; note: potency is the fitted concentration of half-maximal effect; for activity change, negative = cytotoxic: top concentration of the series differs between compounds
# Procedure, shortened: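 Nonlytic real-time viability readout: viable cells convert prosubstrate to NanoLuc substrate, giving luminescence proportional to live cell number. HEK293, 600 cells/well, compound added after 5 h, continuous culture at 37 C.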
# [7] = qHTS assay to identify small molecule antagonists of the estrogen related receptor (ERR) signaling pathway from Tox21 library (AID 1224848); note: nearly all actives have a fitted effect of over 50% in size; note: potency is the fitted concentration of half-maximal effect
# Procedure, shortened: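 Cells: ERR line, 2,000/well; 6 h preincubation 37 C/5% CO2. Cpd in DMSO via pin tool; 18 h, 37 C. ONE-Glo, 30 min RT, luminescence.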
# [8] = qHTS assay to identify small molecule agonists of the estrogen related receptor (ERR) signaling pathway from Tox21 library (AID 1224849; calls by dose curve; note: nearly all actives have a fitted effect of over 15% in size); conditions: ERR reporter cell line, ONE-Glo luciferase, 18 h; at 92.4 µM (top of the series) unless noted
# Procedure, shortened: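 Agonist signal is luciferase luminescence from an ERR reporter cell line treated 18 h at 37 C with DMSO-dissolved compounds, read 30 min after ONE-Glo addition at room temperature.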
# [9] = A CellTox Green Cytotoxicity Assay to monitor cytotoxicity in HEK293 cells - 0 hour (AID 1224869); note: nearly all actives have a fitted effect of over 50% in size
# Procedure, shortened: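 Cytotoxicity was tracked continuously in HEK293 cells by a DNA-binding dye excluded from viable cells. Compounds were transferred in DMSO 5 h after seeding; fluorescence was recorded at intervals up to 40 h.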
# [10] = qHTS RealTime-Glo MT Cell Viability Assay in HepG2 cells - 40 hour (AID 1224870); note: nearly all actives have a fitted effect of over 50% in size
# Procedure, shortened: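 HepG2 cells mixed with RealTime-Glo MT reagents (NanoLuc plus cell-permeant prosubstrate) were seeded at 600 cells/well, incubated 5 h at 37 C/5% CO2, then pinned with compounds in DMSO; nonlytic luminescence tracked viability during 40 h treatment.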
compound,measurement,setting,value
N#Cc1ccc(N(CC(N)=O)CC(F)(F)F)cc1C(F)(F)F,Potency,[1],inactive
same,Potency,[2],inactive
same,Potency,[3],inactive
same,Potency,[4],inactive
same,Potency,[5],inactive
same,Potency,[6],inactive
CCNS(=O)(=O)C(F)(F)C(F)(F)C(F)(F)C(F)(F)C(F)(F)C(F)(F)C(F)(F)C(F)(F)F,Potency,[1],inactive
same,Potency,[2],inactive
same,Potency,[3],inactive
same,Potency,[4],inactive
same,Potency,[7],inactive
same,"activity change, positive = activation",[8],-10.2%
same,Potency,[5],inactive
same,Potency,[6],inactive
same,Potency,[9],inactive
same,Potency,[10],inactive
CC[C@]1(O)CC[C@H]2[C@@H]3CCC4=CCCC[C@@H]4[C@H]3CC[C@@]21C,Potency,[1],inactive
same,Potency,[2],inactive
same,Potency,[3],inactive
same,Potency,[4],inactive
same,"activity change, positive = activation",[8],-21.6% [at 42.5 µM]
same,Potency,[5],inactive
Nc1cc(Cl)ccc1Cl,Potency,[1],inactive
same,Potency,[2],inactive
same,Potency,[3],inactive
same,Potency,[4],inactive
same,Potency,[7],inactive
same,Potency,[5],inactive
same,Potency,[6],inactive
same,Potency,[9],inactive
same,Potency,[10],inactive
O=Cc1ccccc1,Potency,[1],inactive
same,Potency,[2],inactive
same,Potency,[3],inactive
same,Potency,[4],inactive
same,Potency,[7],inactive
same,"activity change, positive = activation",[8],7.55%
same,Potency,[5],inactive
same,Potency,[6],inactive
same,Potency,[9],inactive
same,Potency,[10],inactive
CC(C)NCC(O)c1ccccc1Cl (stereo not drawn),Potency,[1],inactive
same,Potency,[2],inactive
same,Potency,[3],inactive
same,Potency,[4],inactive
same,Potency,[7],inactive
same,"activity change, positive = activation",[8],0.518% [at 42.5 µM]
same,Potency,[5],inactive
same,Potency,[10],inactive
Cc1ccn2nc(S(=O)(=O)Nc3c(F)cccc3F)nc2n1,Potency,[1],inactive
same,Potency,[2],inactive
same,Potency,[3],inactive
same,Potency,[4],inactive
same,Potency,[7],inactive
same,Potency,[5],inactive
same,Potency,[6],inactive
same,Potency,[9],inactive
same,Potency,[10],inactive
[O-][Cl+3]([O-])([O-])O,Potency,[1],inactive
same,Potency,[2],inactive
same,Potency,[3],inactive
same,Potency,[4],inactive
same,Potency,[5],inactive
same,Potency,[6],inactive
same,Potency,[9],inactive
same,Potency,[10],inactive
ClSC(Cl)(Cl)Cl,Potency,[1],inactive
same,Potency,[2],inactive
same,Potency,[3],inactive
same,Potency,[4],inactive
same,Potency,[7],inactive
same,"activity change, positive = activation",[8],1.32%
same,Potency,[5],inactive
same,Potency,[6],inactive
same,Potency,[10],inactive
COC(=O)C(C)N(C(=O)c1ccco1)c1c(C)cccc1C (stereo not drawn),Potency,[1],inactive
same,Potency,[2],inactive
same,Potency,[3],inactive
same,Potency,[4],inactive
same,Potency,[7],inactive
same,"activity change, positive = activation",[8],-15.8%
same,Potency,[5],inactive
same,Potency,[6],inactive
same,Potency,[10],inactive
C[C@H]1[C@H](c2ccc(Cl)cc2)SC(=O)N1C(=O)NC1CCCCC1,Potency,[1],inactive
same,Potency,[2],inactive
same,Potency,[3],inactive
same,Potency,[4],inactive
same,Potency,[7],30.6 µM (active)
same,Potency,[5],inactive
same,Potency,[6],49 µM (active)
same,Potency,[9],inactive
same,Potency,[10],inactive
c1cc[n+]2c(c1)-c1cccc[n+]1CC2,Potency,[1],inactive
same,Potency,[2],inactive
same,Potency,[3],inactive
same,Potency,[4],inactive
same,Potency,[5],inactive
same,Potency,[6],inactive
same,Potency,[9],inactive
same,Potency,[10],inactive
CN1C2CCC(C)(C)C1CC(OC(=O)C(O)(c1cccs1)c1cccs1)C2 (stereo not drawn),Potency,[1],inactive
same,Potency,[2],inactive
same,Potency,[3],inactive
same,Potency,[4],inactive
same,Potency,[5],inactive
same,Potency,[6],inactive
same,Potency,[9],inactive
same,Potency,[10],inactive
O=C(CCCCl)c1ccc(F)cc1,Potency,[1],inactive
same,Potency,[2],inactive
same,Potency,[3],inactive
same,Potency,[4],inactive
same,Potency,[7],inactive
same,Potency,[5],inactive
same,Potency,[6],inactive
same,Potency,[9],inactive
same,Potency,[10],inactive
BrCCCBr,Potency,[1],inactive
same,Potency,[2],inactive
same,Potency,[3],inactive
same,Potency,[4],inactive
same,Potency,[5],inactive
same,Potency,[6],inactive
same,Potency,[10],inactive
CC#C[C@]1(O)CC[C@H]2[C@@H]3C[C@H](C)C4=CC(=O)CC[C@]4(C)[C@H]3CC[C@@]21C,Potency,[1],inactive
same,Potency,[2],7.8 µM (active)
same,Potency,[3],inactive
same,Potency,[4],inactive
same,Potency,[5],inactive
same,Potency,[9],inactive
CC(C)(C)c1ccc(OP(=O)(Oc2ccccc2)Oc2ccccc2)cc1,Potency,[1],inactive
same,Potency,[2],inactive
same,Potency,[3],inactive
same,Potency,[7],61.5 µM (active)
same,"activity change, positive = activation",[8],-31.3%
same,Potency,[5],inactive
same,Potency,[9],inactive
Clc1c(Cl)c(Cl)c(Cl)c(Cl)c1Cl,"activity change, negative = cytotoxicity",[1],4.74% [at 6.97 µM]
same,activation (H2AX phosphorylation),[2],-0.165% [at 14 µM]
same,activation,[3],-0.723% [at 7.01 µM]
same,"activity change, negative = cytotoxicity",[4],-1.8% [at 14 µM]
same,"activity change, negative = cytotoxicity",[5],-0.564% [at 6.97 µM]
same,"activity change, negative = cytotoxic",[6],0.699% [at 6.97 µM]
same,cytotoxicity,[9],-0.372% [at 6.97 µM]
same,"activity change, negative = cytotoxic",[10],0.985% [at 6.97 µM]
Nc1c(Cl)c(Cl)c(Cl)c(Cl)c1Cl,Potency,[1],inactive
same,Potency,[2],inactive
same,Potency,[3],inactive
same,Potency,[4],inactive
same,Potency,[5],inactive
same,Potency,[9],inactive
same,Potency,[10],inactive
O=[N+]([O-])c1ccccc1-c1ccccc1,Potency,[1],inactive
same,Potency,[2],inactive
same,Potency,[3],inactive
same,Potency,[7],inactive
same,"activity change, positive = activation",[8],-1.13%
same,Potency,[5],inactive
same,Potency,[6],inactive
same,Potency,[9],inactive
same,Potency,[10],inactive
CCCC[N+]1(C)CCCC1 (tested in a mixture with another compound),Potency,[1],inactive
same,Potency,[2],inactive
same,Potency,[3],inactive
same,Potency,[4],inactive
same,Potency,[5],inactive
same,Potency,[6],inactive
same,Potency,[9],inactive
same,Potency,[10],inactive
CC(C)C(Br)C(=O)NC(N)=O (stereo not drawn),Potency,[1],inactive
same,Potency,[2],inactive
same,Potency,[3],inactive
same,Potency,[4],inactive
same,Potency,[5],inactive
same,Potency,[9],inactive
same,Potency,[10],inactive
CCC(C)Nc1c([N+](=O)[O-])cc(C(C)(C)C)cc1[N+](=O)[O-] (stereo not drawn),Potency,[1],inactive
same,Potency,[2],inactive
same,Potency,[3],inactive
same,Potency,[7],inactive
same,"activity change, positive = activation",[8],11.9%
same,Potency,[5],inactive
same,Potency,[9],inactive
same,Potency,[10],inactive
CC(=O)O.CC(=O)O.CC(=O)O.CC(=O)O.CC(=O)O.CC(=O)O.CC(=O)O.O.O.[Cr].[Cr].[Cr],Potency,[1],inactive
same,Potency,[2],inactive
same,Potency,[3],inactive
same,Potency,[4],inactive
same,Potency,[5],inactive
same,Potency,[6],inactive
same,Potency,[9],inactive
same,Potency,[10],inactive
COCCC#N,Potency,[1],inactive
same,Potency,[2],inactive
same,Potency,[3],inactive
same,Potency,[4],inactive
same,Potency,[5],inactive
same,Potency,[6],inactive
same,Potency,[9],inactive
same,Potency,[10],inactive
CC(C)=CCN1CC[C@@]2(C)c3cc(O)ccc3C[C@@H]1[C@@H]2C,Potency,[1],inactive
same,Potency,[2],inactive
same,Potency,[3],inactive
same,Potency,[4],inactive
same,Potency,[5],inactive
same,Potency,[9],inactive
same,Potency,[10],inactive
